Results: PubChem BioAssay AID1347423 (Functional Genomics Laboratory (NCATS/FGL), 2020)
Hit rate of the full screen: of about 52,000 sequences, about 210 (0.4%) were called active.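 Rule for the calls: active = gene whose silencing raises cell survival under the drug, median off-target-corrected z-score across its silencing RNAs 2 or more; inactive = the rest.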 This excerpt belongs to a sample that is enriched for actives.

test: Resistance to Poly (ADP-Ribose) Polymerase inhibitor: Gene Identification via Genome-wide siRNA Screen; conditions: mouse BRCA2 R2336H ES cells, olaparib, CellTiter-Glo viability; hits give high values
Source text: The role of Poly (ADP-Ribose) Polymerase (PARP) proteins in DNA repair has been elegantly utilized for the synthetic lethality-based treatment of BRCA-deficient tumors by PARP inhibitors. PARP inhibitors are now being used for treatment of BRCA-deficient breast and ovarian cancers. […] While several mechanisms of drug resistance have been identified, majority of these tumors develop drug resistance due to unknown causes. To identified novel regulators of chemo-resistance in BRCA2-mutated cells, we performed a genome wide siRNA library screen. We have found ES cells expressing a hypomorphic allele of BRCA2 to be hypersensitive to PAPP inhibitors (such as olaparib). We used ES cells expressing a mutant allele of BRCA2 that has a single amino acid substitution at position 2336 (arginine to histidine, R2336H). The screen was conducted using an Ambion (Thermo) Silencer Mouse Genome siRNA collection. The library targets 17,575 mouse genes with 3 siRNAs per gene. TET2 (E130014J05Rik) was identified as a top candidate.
Transfections were performed in 384 well plates (Corning 3707). Plates were coated with 0.1% gelatin in H2O overnight at ambient temperature. Gelatin solution was aspirated (BioTek EL406) and siRNAs were printed using a Bravo VPrep liquid handler integrated within a BioCel automation platform (Agilent). Cell viability was measured using CellTiter Glo (Promega). For transfections, […] of serum free media containing Lipofectamine RNAiMax […] was added to wells containing siRNA (0.8pmol). Lipid and siRNA were allowed to complex for 45 min at ambient temperature before addition of 1000 cells in DMEM, 30% FBS to yield final transfection mixtures containing 20 nM siRNA in DMEM, 15% FBS. PARPi (olaparib, AZD2281) was added 48 h post-transfection (500 nM) and viability (CellTiter Glo, Promega) was assayed 72 h later on a PerkinElmer Envision 2104 Multilabel plate reader. Ambion Silencer Select Negative Control #2 was incorporated on all screening plates (16 wells) and the median negative control value on each plate was used for normalization. An siRNA targeting Trp53 was used as a positive control. This control yielded a median protective effect of ~1.9 fold versus negative control throughout the screen. The median absolute deviation (MAD) based z-score was calculated for each siRNA. Genes were then ranked by taking the median value for all siRNAs tested against a given gene. Scores were also adjusted for seed-based off-target effects to help deprioritize likely false positives.

Sequence	z-score
CGAUGACAUCAGGAUUGUUTT against Gpr128	1.23 (active)
CGAAAAUCAAGGGAGCUCATT against Rnf19	-0.128 (inactive)
GGCCUUCAAUCACCUAGAGTT against Pde6g	2.23 (active)
GACAUUUGUAUGCAGUCAUTT against V1ri9	0.237 (inactive)
CGAUUUGGCCUUGAUGGGUTT against Wtip	-0.561 (inactive)
GCAACAGGUUAGCGAAACCTT against Bid3	0.43 (active)
GCUGAAACCUCAUGAGGAGTT against Ptpn9	3.06 (active)
GACUCCCACUUACACUCUCTT against Olfr1312	-1.08 (inactive)
CCAACUCGUUAUCACUAUATT against 1700001D09Rik	-0.0393 (inactive)
GGCGAAGGUGUAGAAUCUCTT against A830094I09Rik	2.23 (active)
GGAAAUCACCAGAGCUGAUTT against Atp6v0a2	1.56 (inactive)
CGAUUAUGACCGAUAUAGATT against Fusip1	0.823 (inactive)
CCAGAUUGGUGAUGGUAGUTT against LOC432637	0.502 (inactive)
GGUAACUGAGAAAACCAGATT against Adam29	1.12 (active)
GGGAAGUCACUGAAGCCUGTT against Akr7a5	-0.538 (inactive)
GCAUUGGCUGUACUACUAUTT against Psg18	-0.196 (inactive)
GGAUCUAUAAGGACUACAUTT against Bmp7	-0.68 (inactive)
CCCACCUAGGUUCAUCCCATT against Fath	2.93 (active)
GCGAGUUGGAAUUGAGAUCTT against Casp8	0.155 (inactive)
GGAUUCGGAAUACUACGAUTT against Abo	1.79 (inactive)
GCAAUGCGACGUGCUCUAUTT against LOC330863	-0.895 (inactive)
CCUAUAUGCGCUAUUUGAATT against 4732465J09Rik	0.557 (inactive)
GCUUGCAUGUACAGACAUUTT against Olfr517	1.3 (inactive)
GCCAACUCAGUUUUGAAUGTT against 4930404J24Rik	-0.142 (inactive)
GCUCCUAGGAACUUGGUUATT against Pacsin2	2.36 (active)
GGUCAUUGGUCGCUGGUCATT against Gzmm	1.22 (inactive)
GCCGACUGGUUAAAUACAUTT against Nme3	-0.45 (inactive)

Sequence	z-score
GCCAAUGUAACCUUCAAAATT against Lypla1	0.603 (inactive)
GGAUGAUACUUCAUUACACTT against Ankrd12	-0.613 (inactive)
CCCUCUUUAUCGUCUGUGATT against Gpha2	-0.468 (inactive)
CCAUGCAUCUAAGUCUCGATT against Trpm3	1.35 (inactive)
GGCUGAAGCAGUCUGUUGCTT against Rpp14	-0.655 (inactive)
GGAGUCAAGUCCACAUACATT against Usp47	-0.927 (active)
GCUCAUUCUUACCAAUCUCTT against 2210413P10Rik	-0.897 (inactive)
CGCCCAGUGCAAUUUUUUCTT against Gm592	-0.745 (inactive)
CCCUAAGUUCUCGUUUCUGTT against Cherp	1.57 (inactive)
GGAGCUCAACAAGUUGCUUTT against Hist1h2aa	-0.0931 (inactive)
GGACAAGUUUCAGUGACCCTT against Zdhhc9	-0.268 (inactive)
GCUUGACCCUACACUACAGTT against Olfr1121	1.25 (inactive)
GGUGCUAGUGUAUGAAUUATT against 9830109N13Rik	2.24 (inactive)
CGAUGUACUGUCUCUUUUGTT against Ywhaz	1.53 (inactive)
GGACAGAGCGUGCACUAGATT against Pqlc2	0.262 (inactive)
GCAACUAGCCUGUUCUAUCTT against AI325941	1.68 (inactive)
CCUCCGUUUGAUGACUCAATT against Tcte3	0.671 (inactive)
GGUUCUUUAAUAGAACAUGTT against Tyrp1	-0.207 (inactive)
GCUUAACCGUUUUUUCAAATT against Tgif	0.555 (inactive)
GGGUUUUGUGUAAAAGGUUTT against Olfr584	1.72 (active)
GGUGUCUUAAAGCUGAAAUTT against E2f5	2.8 (inactive)
GGUCCCAGUGUCAUGUCUUTT against Cdipt	0.00151 (inactive)
GGACUUGGAAGUAAUUUUCTT against C230071H18Rik	2.75 (inactive)
GGCAAAGUGAUAUUUUCAATT against Slc6a12	1.85 (active)
GGAGAACGAAAGGAUGAAATT against Rpusd4	-1.09 (inactive)
CCUGGAAAGACUCUCGGAGTT against Cln2	-0.492 (inactive)
CCAAGUUCACAAUUGUUCUTT against Gm457	-0.19 (inactive)

Sequence	z-score
GUUGGUAAAGGUCCUUGCCTT against D17Wsu155e	-1.02 (inactive)
GGAUGAACAGGAGAAAGUCTT against Irak2	0.0975 (inactive)
GGGACCCUUCUACAAAAACTT against Pias3	2.3 (active)
GGAAAUUUUGGAGAUGAUATT against 5730444A13Rik	-0.496 (inactive)
GCGACUACUUAGACACUUUTT against 4732481H14Rik	-1.94 (inactive)
GGGAUGAGUAUGCUUAUGGTT against Rgpr	0.176 (inactive)
GGUUCCAACAAUUGUAAAGTT against Chl1	2.35 (active)
CCUUAUCCAAGAGUAGGGCTT against AY534250	1.03 (inactive)
GGAAAGGACCACCUAAGUUTT against Pde6g	-2.22 (active)
GGUAUACACAUGAAAACCATT against 3110023B02Rik	2.35 (inactive)
GCUACUAUUGUGUUCUGAATT against Drd1a	-0.386 (inactive)
CCGCACAGACCAUAGUAGATT against 1700121L12Rik	0.0169 (inactive)
GGCCUCCAGAAACAACUCGTT against Ndst2	1.44 (inactive)
GGUGGGAAUGGGAAUCAGUTT against Akr1e1	1.57 (inactive)
CCACUUUCGCUUUACCAAUTT against C330011M18Rik	0.267 (inactive)
GCACACCCAAUGCUCUAAGTT against Mare	0.284 (inactive)
GGCCAAAUCAUGGAUGCAGTT against Comt	-1.72 (inactive)
CCAACUUUCUCUUAGGAAATT against Gm580	0.9 (inactive)
GGUGGAAUGAAAUAUGAAGTT against Ptp4a1	0.0271 (inactive)
GCAAGUAUACACCUCUCAATT against Slc6a12	2.24 (active)
GGUAUCAAGUGCAGAAUGUTT against Slc37a1	1.99 (active)
CGGACUCCUGACAUUAUAATT against Cd33	0.735 (inactive)
CGAGGGAUAAGAGUCUACGTT against D4Bwg1540e	-0.0629 (inactive)
GGAAGAGAGGACCAUGAAGTT against Usp18	2.69 (active)
GGACAUAAAAGACUUAAAGTT against Actr8	3.83 (active)
GCAUUAUGACUCUAAUAGCTT against Olfr60	0.536 (inactive)
GGCUGAACUCAAAAAGACGTT against Hand1	2.07 (inactive)

Sequence	z-score
GGAGGUGUUGAACAAGUGCTT against 1700008P20Rik	-1.32 (inactive)
GCGAACGAAGCAUAAAUGGTT against Mettl1	-0.126 (inactive)
CCUUCAAUUUCAGUUCAGATT against Olfr1388	0.422 (inactive)
CGAUCUACAUCUGCAUCAUTT against Olfr1212	-0.961 (inactive)
CCAUAUCCGUAGGUAUAUCTT against Htr2a	1.02 (inactive)
GGCUCAAGGACAGAUGAUGTT against Tra1	-0.94 (inactive)
GGUUAUGAGGCUUAAUAAATT against 2810423G08Rik	1.54 (inactive)
GGACCAGCACCAUUUCCUATT against Tce4	-0.603 (inactive)
GGCUGUGGACUUUUGUAAUTT against 3110002H16Rik	0.704 (inactive)
GGCCCACCUAUUUCAUCUCTT against Actl7b	0.808 (inactive)
GGAGAUGAAGAGGUUGGUUTT against Olig3	-0.366 (inactive)
GGCUAAUGUAUCGUCUGAGTT against Asb16	0.422 (active)
GGGAAAAUGCUUUGUUGGATT against Rqcd1	1.97 (active)
GGAAGAAAGCCAUUUGCUUTT against 4632412I24Rik	0.766 (inactive)
GGUCAAUUAUGAAGAGUUUTT against Calm3	1.59 (inactive)
CCUAAAUUCGGUUUGAAUCTT against Fath	2.74 (active)
GCCACCUUGUUUCUCGAACTT against 1810008A18Rik	0.925 (inactive)
GGACUUUGAAGAGGACAAUTT against Dhx38	-2.18 (inactive)
GCGGGCAAUGCCUUAAAAGTT against D16Ertd607e	0.194 (inactive)
GGAACAGGAAUAACAUGACTT against V1re9	1.65 (inactive)
GGAGUACAGUGAUGACAAGTT against Ing5	0.235 (inactive)
GGUAUUCUCUAAGAAGGAGTT against Ccbl1	-0.635 (inactive)
GGCCAAUGAUGAUAACAAATT against Catnd2	0.564 (inactive)
GGAAAAUGUUUUACCAAUGTT against 4930470D19Rik	0.0823 (inactive)
